Screening data deposited in PubChem BioAssay by several laboratories.
In the library only some 1.2% were active in any assay of this set; here they are far more common.
VLA-4 inh – inhibition in a human VLA-4 binding assay; 330,000 compounds, 0.2% hits; VLA-4 expressing cells, ligand binding flow cytometry; inhibition, % (about 7 µM as worked out from the volumes in the protocol); P13612; AID 2557; in the data active = inhibition above about 50%
GASC-1 inh – human JMJD2C demethylase inhibition. Q9H3R0. GST-JMJD2C(1-420) H3K9me3 demethylation, DELFIA europium. inhibition, % at 2.35 µM. 330,000 compounds, 0.069% hits. AID 2099;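 active = more than half of a compound's replicate wells show inhibition beyond 50%, single wells judged on their own value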;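 note: signal counts dimethyl H3K9 product captured on neutravidin plate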
Target sequence (Q9H3R0 1-420 limits assumed): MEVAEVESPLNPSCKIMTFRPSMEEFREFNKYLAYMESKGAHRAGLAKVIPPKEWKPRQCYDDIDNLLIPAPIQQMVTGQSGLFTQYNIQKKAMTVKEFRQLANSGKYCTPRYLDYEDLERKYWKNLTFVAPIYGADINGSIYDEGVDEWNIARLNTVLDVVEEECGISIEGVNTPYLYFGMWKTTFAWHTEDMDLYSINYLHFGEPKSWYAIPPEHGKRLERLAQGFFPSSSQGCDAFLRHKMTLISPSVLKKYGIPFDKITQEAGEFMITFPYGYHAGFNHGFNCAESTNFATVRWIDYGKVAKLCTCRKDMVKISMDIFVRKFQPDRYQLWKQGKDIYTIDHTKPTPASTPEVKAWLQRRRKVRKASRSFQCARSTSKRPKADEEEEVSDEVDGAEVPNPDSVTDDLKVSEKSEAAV
p-CIP stab down – p/CIP protein destabilization; F442A p/CIP-EGFP cells, EGFP fluorescence, 16 h; decrease of EGFP signal, % at 10 µM; 290,000 compounds, 0.01% hits; AID 1984;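 active = EGFP signal decrease of at least 30% at 10 µM or well 3 SD below plate mean, unless failing retest; inactive = the rest, including hits failing retest or dose response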
GPR7 antag – antagonists of human GPR7 (neuropeptides B/W receptor 1). inhibition, % at 4.4 µM. GPR7-expressing cells, fluorescence antagonist assay. P48145. 290,000 compounds, 1.1% hits; in the data active = inhibition above about 16%, passing the limit was not always enough;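 note: cells stimulated with the agonist NPW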
VLA-4 mod pick – confirmation of allosteric modulators of human VLA-4 integrin | inhibition, % at 6.7 µM | U937 cells, HUTS-21 LIBS mAb binding, flow cytometry; LDV ligand present at threefold Kd | shares compounds with VLA-4 inh | AID 2813 | 1,300 compounds, 2% hits; in the data active = inhibition above about 40%
Each line names hits and unclear results; the compound was inactive in the other large screens (follow-up assays come after a bar, where shown); ! = a repeat was not active.

CN(C)C(=O)COC(=O)c1ccccc1NC(=O)c1ccco1	none
CCOCCn1c(=NC(=O)/C=C/c2ccccc2Cl)sc2cc(NC(C)=O)ccc21	none | VLA-4 mod pick inactive
CCOC(=O)c1ccc(N2CCOCC2)c(NS(=O)(=O)c2ccc(F)cc2)c1	none
NC(=O)CSc1nnc(-c2ccc(S(=O)(=O)N3CCCCC3)cc2)n1-c1ccccc1	none
O=c1[nH]c(C2CCN(S(=O)(=O)c3cccc(Cl)c3)CC2)nc2c1nnn2Cc1ccccc1	none (no result: VLA-4 inh)
CCCN(CC(=O)Nc1ccccc1OC)Cc1c(O)ccc2ccccc12	none
Cc1ccc(OCC(=O)N2CCc3ccccc3C2)cc1	none
Cc1ccc(C)c(OCC(O)CNC2CCCC2)c1 (stereo not drawn)	none
COc1ccccc1N(C(=O)c1snc(C(N)=O)c1N)C(C(=O)NC1CCCC1)c1ccc2ncccc2c1 (stereo not drawn)	none
CCCC(=O)Nc1sc(-c2ccccc2)c(-c2ccccc2)c1C(=O)O	none (no result: p-CIP stab down, GPR7 antag)
CC1CC2C3CCC4=CC(=O)C=CC4(C)C3(F)C(O)CC2(C)C1(O)C(=O)CO (stereo not drawn)	none
O=C(/C=C/c1ccc(O)c(O)c1)O[C@@H]1C[C@](O)(C(=O)O)C[C@@H](O)[C@H]1O	VLA-4 inh 55!, GASC-1 inh inconclusive (no result: p-CIP stab down, GPR7 antag) | VLA-4 mod pick inactive
COc1c(C(=O)Nc2c(C)n(C)n(-c3ccccc3)c2=O)ccc2ccccc12	none | VLA-4 mod pick inactive
Cc1nc(NC(=O)COC(=O)C(NC(=O)c2ccco2)C(C)C)c(Cl)cc1Cl (stereo not drawn)	VLA-4 inh 52 | VLA-4 mod pick inactive
O=C(CSc1nnc(Nc2ccccc2)s1)NN1C(=O)NC2(CCCCC2)C1=O	none | VLA-4 mod pick inactive
CN(C)c1ccc(/C=C2\Oc3ccc(C#Cc4cccc(N)c4)cc3C2=O)cc1	none (no result: p-CIP stab down, GPR7 antag)
Fc1ccc2nc(Nc3nc4c(F)cccc4s3)sc2c1	VLA-4 inh 53 | VLA-4 mod pick inactive
CCc1ccc(NC(=O)CSc2nc3ccccc3nc2N2CCCC2)cc1	none
CCN(CC(=O)Nc1ccc(N2CCOCC2)cc1)CC(=O)NC(C)(C)C	none | VLA-4 mod pick inactive
Cc1ccc(/C(O)=C2/C(=O)C(=O)N(CC(=O)O)C2c2ccc([N+](=O)[O-])cc2)cc1 (stereo not drawn)	VLA-4 inh 64 | VLA-4 mod pick inactive
CCN(C(=O)COC(=O)c1ccccc1NCCO)c1cccc2ccccc12	none (no result: p-CIP stab down, GPR7 antag)
O=C(NC1CCCCC1)C(c1ccc2ncccc2c1)N(Cc1ccc2c(c1)OCO2)C(=O)c1cccs1 (stereo not drawn)	none
CN1C(=O)C(C)(C)c2cc(S(=O)(=O)N3CCN(c4ccccc4F)CC3)ccc21	none | VLA-4 mod pick inactive
O=C(c1ccc(Cl)cc1)N1CCN(S(=O)(=O)/C=C/c2ccccc2)CC1	none (no result: p-CIP stab down, GPR7 antag)
CCn1cc(C(=O)OCc2cccc(Br)c2)c(=O)c2ccc(C)nc21	VLA-4 inh 54 | VLA-4 mod pick inactive
O=C(Nc1ccc(C2=NCCN2)cc1)c1ccc(Cl)c(C(=O)Nc2ccc(C3=NCCN3)cc2)c1	none | VLA-4 mod pick inactive
CCN(CC)C(=O)c1sc(NC(=O)C(Sc2ccccc2)c2ccccc2)c(C(=O)OC(C)C)c1C (stereo not drawn)	none
O=C(NCc1ccccc1Cl)c1ccc(S(=O)(=O)N2CCCC2)cc1	none (no result: GASC-1 inh, p-CIP stab down, GPR7 antag)
CSC(=NNC(=O)c1ccccc1O)SC	VLA-4 inh 88 | VLA-4 mod pick inactive
Cc1ccc(S(=O)(=O)N2CCN(C(=O)CSc3ccc(Cl)cc3)CC2)cc1	none
O=[N+]([O-])c1ccc(-n2ccnc2)cc1	none
CCCCN1C(=O)C(=O)c2cc(Cl)ccc21	VLA-4 inh 55 (no result: p-CIP stab down, GPR7 antag) | VLA-4 mod pick 51
CCOC(=O)C1(Cc2ccccc2C)CCCN(C(=O)c2ccoc2)C1 (stereo not drawn)	none
COC(=O)C1CN(S(=O)(=O)c2cc(OC)ccc2OC)CCS1 (stereo not drawn)	none
O=C(Nc1ccc(OC(F)F)cc1)c1cc(S(=O)(=O)N2CCCCC2)ccc1N1CCOCC1	none (no result: GASC-1 inh, p-CIP stab down, GPR7 antag) | VLA-4 mod pick inactive
COc1ccc2c(c1)C(=O)N(c1ccc(C)cc1)C(=O)C2	none
CCOC(=O)NC(NC(=S)Nc1ccc(OCC)cc1)C(Cl)(Cl)Cl (stereo not drawn)	none
COc1ccc(CNC(=O)c2ccc(N3CCC4(CC3)CC(c3ccc(Cl)cc3)=NO4)c(N)c2)cc1	none (no result: p-CIP stab down, GPR7 antag)
O=C1c2ccccc2/C(=C\c2ccc(Br)s2)N1c1ccccc1	none (no result: p-CIP stab down, GPR7 antag)
CN1CCN(c2nc(-c3ccccc3O)nc3ccccc23)CC1	none | VLA-4 mod pick inactive
Cc1sc2ncnc(NCC3COc4ccccc4O3)c2c1C (stereo not drawn)	none
